A collection of fitness landscapes (doi:10.1038/s41467-024-54723-y)
Over roughly 18,000 sequences, “TetR repression strength (sort-seq, GFP reporter)” has its median near 0.23; the highest 2% begin near 0.68. The entries come from a sample that favours the highest values as a whole.

Molecular target: TetR (class B, Tn10) (UniProt P04483)
Test: TetR repression strength (sort-seq, GFP reporter) (relative to tetO2 = 1); higher = stronger repression
Conditions: E. coli
Outline: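 In LB with 50 µg/mL chloramphenicol, E. coli SIG10-MAX holding a low-copy library with eight randomized operator positions between a constitutive promoter and sfGFP, plus constitutive TetR, grew for 5 h at 37 °C. FACS then sorted 10^6 cells into 13 fluorescence bins for Illumina sequencing of each bin. Repression strength equals the top bin index plus one less the read-weighted mean bin, normalized to the unaltered operator. Values from three independent transformations were averaged when reads were ≥30 in every replicate and the CV was ≤0.5.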

Sequence of TetR (class B, Tn10) (P04483 whole entry): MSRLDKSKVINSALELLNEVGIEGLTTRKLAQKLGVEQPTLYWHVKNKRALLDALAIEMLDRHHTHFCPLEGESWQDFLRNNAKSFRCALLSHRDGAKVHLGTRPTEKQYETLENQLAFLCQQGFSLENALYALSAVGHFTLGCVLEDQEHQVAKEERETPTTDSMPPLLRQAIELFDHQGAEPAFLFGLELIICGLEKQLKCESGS

Sequence | TetR repression strength
TCCCTAAGAGTGATGGAGA | 0.243
TCCCTATTAGTGACTGAGA | 0.345
TCCCGCTGAGTCCGGGAGA | 0.401
TCCCAGAGAGTACTAGAGA | 0.336
TCCCGTACAGTATAGGAGA | 0.0753
TCCCATGGAGTTCGGGAGA | 0.228
TCCCGGGCAGTCCTCGAGA | 0.909
TCCCACGGAGTCGGCGAGA | 0.148
TCCCAGGCAGTAAGGGAGA | 0.0777
TCCCTTGAAGTTACCGAGA | 0.844
TCCCTTACAGTGCGTGAGA | 0.183
TCCCAGTGAGTACCCGAGA | 0.261
TCCCACAGAGTAATGGAGA | 0.108
TCCCTATCAGTGCTGGAGA | 0.86
TCCCTCTCAGTTATAGAGA | 0.716
TCCCGCCAAGTCCGGGAGA | 0.21
TCCCTGTAAGTTGACGAGA | 0.1
TCCCGATGAGTCAGGGAGA | 0.174
TCCCAAATAGTGGGGGAGA | 1.1
TCCCTATCAGTCGTAGAGA | 0.557
TCCCTGTGAGTGCCGGAGA | 0.164
TCCCGGGGAGTGGGCGAGA | 0.225
TCCCTTCAAGTCATTGAGA | 0.0199
TCCCATGGAGTTGGTGAGA | 0.227

Sequence | TetR repression strength
TCCCGTGGAGTGTTCGAGA | 0.914
TCCCTGCGAGTTCGTGAGA | 0.297
TCCCGAGGAGTCGGCGAGA | 0.0782
TCCCTGGTAGTCGAAGAGA | 0.187
TCCCCTGGAGTCGTGGAGA | 0.258
TCCCGCATAGTACGTGAGA | 0.273
TCCCTCGAAGTTACCGAGA | 0.221
TCCCTCGTAGTTCGTGAGA | 0.105
TCCCGAGGAGTGTTCGAGA | 0.224
TCCCGAGCAGTGCAGGAGA | 0.226
TCCCTTTAAGTGCTGGAGA | 0.3
TCCCTGTGAGTGCTCGAGA | 1.14
TCCCCGGGAGTTAATGAGA | 0.517
TCCCTTTTAGTGGTGGAGA | 0.212
TCCCAATCAGTGACAGAGA | 0.723
TCCCTTTCAGTTACAGAGA | 0.363
TCCCGGGTAGTTCGGGAGA | 0.723
TCCCTTTCAGTAGGGGAGA | 0.194
TCCCGTGCAGTCGTGGAGA | 1
TCCCTCATAGTGGGCGAGA | 0.213
TCCCGGGTAGTCCGGGAGA | 0.112
TCCCGTGCAGTGCTTGAGA | 0.207
TCCCTAGTAGTTGCGGAGA | 0.322
TCCCTCCCAGTCTAGGAGA | 0.263

Sequence | TetR repression strength
TCCCTTTTAGTGTGGGAGA | 0.317
TCCCTGTCAGTACAGGAGA | 0.118
TCCCGTCGAGTAAGTGAGA | 0.219
TCCCCTTCAGTGGAGGAGA | 0.65
TCCCGGCGAGTAGAAGAGA | 0.418
TCCCCCAGAGTTAACGAGA | 0.207
TCCCCAATAGTAGTCGAGA | 0.459
TCCCGAGCAGTGTGAGAGA | 0.175
TCCCAGTGAGTGCTCGAGA | 0.0229
TCCCGATTAGTAAGGGAGA | 0.207
TCCCTAACAGTCGGCGAGA | 0.163
TCCCATTGAGTTCCGGAGA | 0.115
TCCCGACCAGTATGCGAGA | 0.0346
TCCCGGTAAGTGAAAGAGA | 0.684
TCCCAGTAAGTGTCGGAGA | 0.811
TCCCTATGAGTGTGGGAGA | 0.223
TCCCGGACAGTAACGGAGA | 0.312
TCCCCAGCAGTGATTGAGA | 1.1
TCCCTAGGAGTAACGGAGA | 0.183
TCCCGGCTAGTAGCAGAGA | 0.0201
TCCCCTTTAGTTGTAGAGA | 0.246
TCCCGATCAGTGAGCGAGA | 0.544
TCCCCCATAGTCAGGGAGA | 0.312
TCCCAGACAGTGCGAGAGA | 0.219

Sequence | TetR repression strength
TCCCATACAGTTGAGGAGA | 0.0487
TCCCATTGAGTGCTTGAGA | 0.36
TCCCTGCGAGTGGAGGAGA | 1.08
TCCCTGTTAGTGGGAGAGA | 0.189
TCCCGGACAGTGTGAGAGA | 1.2
TCCCGAGTAGTTAACGAGA | 0.857
TCCCAAGAAGTGAAAGAGA | 0.2
TCCCGTAAAGTTCATGAGA | 1.21
TCCCGTTCAGTGCGAGAGA | 0.0532
TCCCTTTTAGTCTATGAGA | 0.858
TCCCCTGTAGTGATAGAGA | 0.387
TCCCACCGAGTGATCGAGA | 0.405
TCCCTCGGAGTCTGTGAGA | 0.215
TCCCTAGGAGTACGCGAGA | 0.226
TCCCCAAAAGTTTTGGAGA | 0.276
TCCCACTCAGTTATAGAGA | 0.661
TCCCTGCGAGTAGTCGAGA | 0.542
TCCCTATTAGTAGTGGAGA | 0.683
TCCCTATGAGTGGGCGAGA | 0.164
TCCCACCAAGTAGGAGAGA | 0.285
TCCCGGTGAGTTGTCGAGA | 0.355
TCCCGACAAGTGATAGAGA | 0.642
TCCCTATCAGTGTCTGAGA | 0.556
TCCCGTCAAGTGGCCGAGA | 0.152

Sequence | TetR repression strength
TCCCTAGTAGTGCTTGAGA | 0.594
TCCCGATGAGTCAGTGAGA | 0.38
TCCCTGGGAGTAAGGGAGA | 0.28
TCCCGTCTAGTTGAGGAGA | 0.24
TCCCAGTAAGTAGCCGAGA | 0.0168
TCCCATATAGTTTGGGAGA | 0.175
TCCCCAAAAGTGTGGGAGA | 0.821
TCCCTAGAAGTTATGGAGA | 0.315
TCCCCGTAAGTTCCTGAGA | 0.231
TCCCTAGTAGTGTGGGAGA | 0.216
TCCCTACGAGTACTCGAGA | 0.207
TCCCAGGTAGTGGCGGAGA | 0.176
TCCCTTGGAGTGATAGAGA | 0.384
TCCCGAGCAGTGATAGAGA | 0.75
TCCCTGGAAGTAATCGAGA | 0.241
TCCCCCCCAGTCTAGGAGA | 0.8
TCCCGCTCAGTGCCTGAGA | 0.348
TCCCTTCTAGTATCGGAGA | 0.317
TCCCCTGTAGTTGTCGAGA | 0.123
TCCCTGCTAGTGGGGGAGA | 0.0729
TCCCTTTGAGTAAATGAGA | 0.33
TCCCGTTCAGTATGGGAGA | 0.106
TCCCACAGAGTATGTGAGA | 1.24
TCCCGTCTAGTTTGTGAGA | 0.784

Sequence | TetR repression strength
TCCCTTCCAGTTCTTGAGA | 0.472
TCCCGCTGAGTGATAGAGA | 0.483
TCCCGGGCAGTCGTCGAGA | 0.311
TCCCAGTGAGTCGTGGAGA | 0.25
TCCCTTTCAGTCATCGAGA | 0.53
TCCCGCCGAGTCGTCGAGA | 1.24
TCCCGATAAGTTTACGAGA | 0.495
TCCCGGACAGTGTAGGAGA | 0.295
TCCCAATTAGTTTGAGAGA | 0.313
TCCCGGGAAGTGTGTGAGA | 0.177
TCCCGTTGAGTGTTTGAGA | 0.13
TCCCGTCGAGTCGTTGAGA | 0.134
TCCCCTTCAGTACGAGAGA | 0.251
TCCCTATAAGTGGCCGAGA | 0.719
TCCCTATGAGTTTGAGAGA | 0.33
TCCCGCGCAGTGACCGAGA | 0.219
TCCCTGTAAGTATGGGAGA | 0.174
TCCCCATCAGTGCTGGAGA | 0.157
TCCCCGGAAGTAGGCGAGA | 0.186
TCCCCCATAGTCGACGAGA | 0.825
TCCCAGTTAGTAATTGAGA | 0.0467
TCCCGCGGAGTGACGGAGA | 0.38
TCCCTGTTAGTTTGTGAGA | 0.4
TCCCCATGAGTCGTCGAGA | 0.214

Sequence | TetR repression strength
TCCCACGGAGTCGCGGAGA | 0.172
TCCCTGTCAGTTACTGAGA | 0.327
TCCCCAAGAGTCGACGAGA | 0.264
TCCCCCCCAGTCGATGAGA | 0.409
TCCCTAGAAGTTGCGGAGA | 1.2
TCCCGCAGAGTGTCTGAGA | 0.216
TCCCGGAGAGTTGAGGAGA | 0.193
TCCCGCATAGTAGGTGAGA | 0.317
TCCCTTTAAGTGCGCGAGA | 0.764
TCCCTATAAGTCCTCGAGA | 0.529
TCCCGGTCAGTAGGCGAGA | 1.01
TCCCATCTAGTGCGTGAGA | 0.708
TCCCCACAAGTGAGGGAGA | 0.956
TCCCCCTTAGTTGTCGAGA | 0.307
TCCCGAGCAGTGATTGAGA | 0.701
TCCCAAGAAGTAGGTGAGA | 0.23
TCCCTGAAAGTCTACGAGA | 0.815
TCCCCGAAAGTGACCGAGA | 1.21
TCCCGCTGAGTTACGGAGA | 0.652
TCCCTTCAAGTGCGGGAGA | 0.0975
TCCCTTGTAGTCATGGAGA | 0.687
TCCCATGAAGTAAGGGAGA | 0.284
TCCCGCTGAGTAATGGAGA | 0.218
TCCCTTGCAGTGTACGAGA | 0.204

Sequence | TetR repression strength
TCCCAGGAAGTGATTGAGA | 0.266
TCCCGTGCAGTAACAGAGA | 0
TCCCCTGGAGTTTGGGAGA | 0.286
TCCCTAAAAGTGTAGGAGA | 0.131
TCCCAGCTAGTGAGAGAGA | 0.36
TCCCGACTAGTTAGCGAGA | 0.682
TCCCCGCAAGTTGATGAGA | 0.85
TCCCCTTTAGTTCGGGAGA | 0.339
TCCCTGTTAGTGGTCGAGA | 0.187
TCCCGGAAAGTCACAGAGA | 0.108
TCCCCATCAGTTCATGAGA | 0.401
TCCCTCTAAGTTATAGAGA | 0.703
TCCCACTTAGTGACAGAGA | 0.396
TCCCGAAAAGTGCAGGAGA | 0.26
TCCCGTTTAGTGTTAGAGA | 0.222
TCCCTATCAGTCCTCGAGA | 0.747
TCCCGTCTAGTTAGTGAGA | 0.719
TCCCGGTAAGTAGCTGAGA | 0.208
TCCCTATGAGTACCAGAGA | 0.857
TCCCCAGAAGTGCGTGAGA | 0.0661
TCCCCAGGAGTATCGGAGA | 0
TCCCCGGAAGTTACGGAGA | 0.343
TCCCAGGCAGTGCTTGAGA | 0.113
TCCCGTGTAGTAAGGGAGA | 0.307

Sequence | TetR repression strength
TCCCTACTAGTAGTAGAGA | 0.389
TCCCTGCTAGTGATAGAGA | 0.638
TCCCAGGCAGTCCGTGAGA | 0.2
TCCCCAAGAGTTTGGGAGA | 0.217
TCCCGCTCAGTGGTAGAGA | 0.428
TCCCTTAAAGTATTAGAGA | 0.252
TCCCCAGCAGTGAGTGAGA | 0.167
TCCCCTCAAGTTAGGGAGA | 0.304
TCCCTATCAGTAATAGAGA | 0.878
TCCCTTTAAGTTGACGAGA | 0.338
TCCCTATCAGTTCTTGAGA | 0.539
TCCCAGGAAGTCAGGGAGA | 0.235
TCCCCTAAAGTGAAGGAGA | 0.721
TCCCTTGGAGTAGGGGAGA | 0.274
TCCCGGGAAGTTGATGAGA | 0.0797
TCCCCGTGAGTACGTGAGA | 0.226
TCCCAATAAGTACGCGAGA | 0.348
TCCCTGTAAGTCAGCGAGA | 0.494
